Our source for the growth values is PubChem BioAssay (NCI).

Values joined by “and” are separate entries in the source; they are usually repeats but may differ in a detail not shown here. Equal entries are not always repeated. The panel holds about 83,000 compounds, 20% with a hit somewhere; the sample as a whole holds those more often.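 Results are percent growth after 48 hours of single-concentration exposure. 100 means growth as in untreated cells, lower positive values show inhibition; negative values down to -100 show cell death.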 Active and inactive are the calls of the source. How the source made its calls: active means growth percent below 10; inactive means the rest.

The test system of the experiment is MDA-MB-468 breast. The experiment in a line: NCI-60 one-dose screen, 48 h (100 = growth as untreated, 0 = no growth, -100 = all killed). The note with it: 10 µM unless noted.
For the compound `Cc1[nH]c(C(=O)Nc2nc3ccc(NC(=O)CCN)cc3s2)c(Cl)c1Cl`, the growth was 69.4% (inactive). As for `CN(C)CC(=O)c1ccc2cc(Br)c3ccccc3c2c1`, the growth was 72.1% (inactive).

With `N[C@H]1CCC[C@@H]1NCCCCN1C(=O)c2cccc3cccc(c23)C1=O`, the growth is 50.4% (inactive).

Turning to `CCCCCc1cc[n+](CC(=O)c2ccc(Cl)cc2)cc1`, the growth was 65.9% (inactive). The figure for `CN(C)c1ccc(/C=N/N=C(\C#N)[S][Sn]([Cl])([c]2ccccc2)[c]2ccccc2)cc1` is -76.8% (active). In the case of `CC(=Nc1ccccc1)C1=C(O)C(Cc2ccc(O)cc2)NC1=O` (stereo not given), the growth is 17.6% (inactive). The figure for `C=CCc1c2c(c(OC)c3ccoc13)C(=O)/C(=C/c1ccccc1OC)O2` is -3.89% (active); for `Cn1cc2c(c1)-c1nc(Nc3ccccc3)ncc1CC2` it is 47.6% (inactive). Turning to `CCOC(=O)/C(=C/c1ccc([N+](=O)[O-])cc1)C(=O)c1ccccc1`, the growth is 21.3% (inactive).

Take `COc1ccc(C(=O)c2sc3nc(-c4ccccc4OC)ccc3c2N)cc1OC`: the growth is 66.9% (inactive). The figure for `O=C(N/N=C/c1ccccc1O)C(O)(c1ccccc1)c1ccccc1` is 38.2% (inactive). The figure for `COc1cc(CCC[P+](c2ccccc2)(c2ccccc2)c2ccccc2)cc2c1OCO2` is -22.7% (active); for `O=C(CCn1c[n+](CC(=O)c2ccc(F)cc2)c2ccccc21)Nc1cccc2cccnc12` it is -15.5% (active); for `NS(=O)(=O)c1ccc(CCN2C(=O)C3C(C2=O)C2(Cl)C(Cl)=C(Cl)C3(Cl)C2(Cl)Cl)cc1` (stereo not given) it is 109% (inactive).

Regarding `Clc1cc(Cl)cc(Nc2ccc3cc(OCCCN4CCOCC4)ccc3n2)c1`, the growth is 40.9% (inactive). Regarding `COc1ccc(/C=C2\CN(C(=O)CCN3CCC(=NO)CC3)C/C(=C\c3ccc(OC)cc3)C2=O)cc1`, the growth is -27.5% (active). The value for `O=C1/C(=C/c2ccc(Cl)cc2)CN(Cc2cn(CCCNc3ccnc4cc(Cl)ccc34)nn2)C/C1=C\c1ccc(Cl)cc1` was -69.8% (active). The value for `CC(=O)[C@@]12O[C@](C)(c3ccccc3)O[C@@H]1CC1C3CCC4=CC(=O)CC[C@]4(C)C3CC[C@@]12C` (stereo not given in full) was 32.8% (inactive); that for `CN(C)CCC(=O)C1CC1` was 104% (inactive).

Regarding `CN1CCN(Cc2occc(=O)c2O)CCN(C)CCN(Cc2occc(=O)c2O)CC1`, the growth was 111% (inactive) and 87.9% (inactive). As for `O=S(=O)(NCCNc1nccc(-c2c(-c3cccc(F)c3)nc3sccn23)n1)c1ccc(Br)cc1`, the growth is 78.3% (inactive). The value for `CC1(C)C(=O)/C(=C\c2cccnc2)C[C@]2(C)[C@H]3CC=C4[C@@H]5C[C@@](C)(C(=O)O)CC[C@]5(C)CC[C@@]4(C)[C@]3(C)CC[C@@H]12` was 95.8% (inactive); that for `COc1cc(-c2nc3ccccc3[nH]2)ccc1OCC(=O)N=Nc1c(O)[nH]c2ccccc12` was -55.4% (active). Take `Cc1ccc(-n2nnc(C3=NCCc4c3[nH]c3ccc(Cl)cc43)c2C)cc1`: the growth was 71.5% (inactive). The figure for `N#C/C(=C\c1ccc2c(c1)OCO2)c1ccccc1` is 24.8% (inactive); for `O=C(Nc1cnc(C(F)(F)F)cn1)c1cc(Cl)ccc1O` it is -0.82% (active); for `Brc1ccc(SCN(CSc2ccc(Br)cc2)Cc2ccccc2)cc1` it is 98.3% (inactive). The figure for `CCOC(=O)C1=C(N)Oc2c(sc3c(C)cccc23)C1c1ccc(OC)cc1` (stereo not given) is 0.934% (active); for `CCN1CCN(CC(=O)N2c3cccc4cccc(c34)N(C(=O)CN3CCN(CC)CC3)C2c2cn(-c3ccccc3)nc2-c2cccc([N+](=O)[O-])c2)CC1` it is -47.8% (active); for `C[C@H](CCC(=O)O)[C@H]1CC[C@H]2[C@@H]3CC[C@@H]4/C(=C\c5ccco5)C(=O)/C(=C\c5ccco5)C[C@]4(C)[C@H]3CC[C@]12C` it is 41.1% (inactive). The figure for `Cc1ccc(S(=O)(=O)NCCNc2nccc(-c3c(-c4cccc(N)c4)nc4sccn34)n2)cc1` is 63.2% (inactive); for `COC(=O)C(C)Oc1ccc(OC#N)cc1` (stereo not given) it is 99% (inactive). With `O=C1/C(=C/c2ccc(O)cc2)COc2ccc(-c3ccccc3)cc21`, the growth was 65% (inactive). The figure for `O=C(Nc1ccc(-n2ccc3c(NC(=O)c4ccccc4)nccc32)cc1)Nc1ccc(Cl)c(Cl)c1` is -90.1% (active); for `COc1ccc(C(=O)NC(=O)Nc2cc3c(cc2F)/C(=C/c2[nH]c(C)c(CCC(=O)O)c2C)C(=O)N3)c(F)c1` it is 50.4% (inactive). The value for `Cc1cc(N2CCCC2)nc(NC2CCCC(Nc3ccnc4cc(Cl)ccc34)C2)n1` (stereo not given) was -56.1% (active); that for `CCN1C(=O)N(CC)C2C1NC(=S)N2/N=C/c1ccc(C(F)(F)F)cc1` (stereo not given) was 49.4% (inactive); that for `COC1(OC)C2(Cl)C(Cl)=C(Cl)C1(Cl)C1COCC12` (stereo not given) was 87% (inactive). The figure for `N=C(N)c1ccc(OCCCCCCCCCCOc2ccc(C(=N)N)cc2)cc1` is -75.6% (active); for `Nc1cc(N)ncn1` it is 101% (inactive).
